Assay [1] can be described thus: Caspase-3/7 induction in HepG2 cells by small molecules, qHTS assay (AID 1346978). Also: nearly all actives have a fitted effect of over 15% in size. The essentials: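 Wild-type HepG2 cells, 2,000/well, settled 5 hr at 37 C and 5% CO2, then compound-treated for 17 hr; caspase-3/7 activity read by luminescent Caspase-Glo 3/7 after 30 min at room temperature.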
A short description of assay [2]: Caspase-3/7 induction in CHO-K1 cells by small molecules, qHTS assay (AID 1346980). Also: nearly all actives have a fitted effect of over 15% in size. An outline of the steps:
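Wild-type CHO-K1 cells exposed to compounds for 17hr at 37 C, 5% CO2. Caspase-3/7 activity then measured by Caspase-Glo 3/7 luminescence after 30min at room temperature.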
A general note: Quantitative high-throughput screening tests each substance at several concentrations.

Assay [3] is described as follows: Caspase-3/7 induction in HepG2 cells by small molecules, qHTS cell viability counter screen (AID 1346981). Also: series mostly up to about 92 µM; nearly all actives have a fitted effect of over 30% in size. The essentials: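 Wild-type HepG2 cells (2,000/well) were allowed to settle for 5 hr at 37 C, 5% CO2, then dosed with compounds in DMSO by pin transfer. After 16 hr at 37 C, CellTiter-Fluor was added and fluorescence read 1 hr later.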
In assay [4] the target is Nuclear receptor subfamily 1 group I member 2 (Homo sapiens) (UniProt O75469). Kind of assay: Human pregnane X receptor (PXR) small molecule agonists, qHTS assay (AID 1346982). Also: nearly all actives have a fitted effect of over 35% in size. Also: potency is read from the fitted curve at half-maximal effect. The essentials: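 PXR-Luc HepG2 cells (CYP3A4 promoter-driven luciferase) were seeded in medium with 5% charcoal-stripped FBS, left 5 hr at 37 C, then exposed to compounds in DMSO for 24 hr. Luminescence was read after ONE-Glo addition.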
Sequence of Nuclear receptor subfamily 1 group I member 2 (Homo sapiens) (O75469 whole entry, looked up): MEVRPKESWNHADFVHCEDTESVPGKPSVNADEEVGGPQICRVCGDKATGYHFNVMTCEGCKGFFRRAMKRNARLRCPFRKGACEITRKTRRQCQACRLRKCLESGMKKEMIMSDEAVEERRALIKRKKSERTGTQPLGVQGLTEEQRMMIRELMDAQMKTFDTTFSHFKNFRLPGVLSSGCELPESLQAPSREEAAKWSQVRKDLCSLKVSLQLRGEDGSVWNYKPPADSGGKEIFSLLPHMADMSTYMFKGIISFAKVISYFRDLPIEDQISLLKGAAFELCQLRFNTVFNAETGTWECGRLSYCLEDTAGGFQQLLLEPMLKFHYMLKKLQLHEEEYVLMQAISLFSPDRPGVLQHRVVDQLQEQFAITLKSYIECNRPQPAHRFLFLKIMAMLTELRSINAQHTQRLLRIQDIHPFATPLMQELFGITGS

Assay [5] has the same target. Kind of assay: CYP3A4 induction through human pregnane X receptor (PXR) by small molecules, qHTS assay (AID 1346984). Also: nearly all actives have a fitted effect of over 40% in size. Also: potency is read from the fitted curve at half-maximal effect. An outline of the steps:
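DPX-2 cells (HepG2 co-transfected with PXR and CYP3A4 promoter-luciferase) treated with compounds 24 h at 37C; luciferin-IPA CYP3A4 substrate 3uM final added for 3 h, then One-Glo; luminescence read. qHTS format.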

The target of assay [6] is Cytochrome P450 2D6 (Homo sapiens) (UniProt P10635). Kind of assay: Cytochrome P450 Family 2 Subfamily D Member 6 (CYP2D6) small molecule antagonists: luciferase reporter qHTS assay (AID 1671196). Also: nearly all actives have a fitted effect of over 50% in size. Also: potency is read from the fitted curve at half-maximal effect. The essentials:
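CYP2D6 enzyme–substrate mix was held with compound for 10 min at room temperature, then NADPH regeneration solution was added and the reaction ran 1 h at room temperature. Luciferin product was detected by luminescence after 20 min with detection reagent.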
For orientation: A reporter such as luciferase makes a cellular process visible.

In assay [7] the target is Cytochrome P450 2C19 (Homo sapiens) (UniProt P33261). Nature of the assay: Cytochrome P450 Family 2 Subfamily C Member 19 (CYP2C19) small molecule antagonists: luciferase reporter qHTS assay (AID 1671197). Also: nearly all actives have a fitted effect of over 65% in size. Also: potency is read from the fitted curve at half-maximal effect. An outline of the steps: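 Relative luminescence units recorded 20 min after the detection reagent stopped a 1 h, 37C CYP2C19 reaction on proluciferin substrate, which was started by NADPH regeneration following 10 min room-temperature compound preincubation; ketoconazole positive control.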
Sequence of Cytochrome P450 2C19 (Homo sapiens) (P33261 whole entry, looked up): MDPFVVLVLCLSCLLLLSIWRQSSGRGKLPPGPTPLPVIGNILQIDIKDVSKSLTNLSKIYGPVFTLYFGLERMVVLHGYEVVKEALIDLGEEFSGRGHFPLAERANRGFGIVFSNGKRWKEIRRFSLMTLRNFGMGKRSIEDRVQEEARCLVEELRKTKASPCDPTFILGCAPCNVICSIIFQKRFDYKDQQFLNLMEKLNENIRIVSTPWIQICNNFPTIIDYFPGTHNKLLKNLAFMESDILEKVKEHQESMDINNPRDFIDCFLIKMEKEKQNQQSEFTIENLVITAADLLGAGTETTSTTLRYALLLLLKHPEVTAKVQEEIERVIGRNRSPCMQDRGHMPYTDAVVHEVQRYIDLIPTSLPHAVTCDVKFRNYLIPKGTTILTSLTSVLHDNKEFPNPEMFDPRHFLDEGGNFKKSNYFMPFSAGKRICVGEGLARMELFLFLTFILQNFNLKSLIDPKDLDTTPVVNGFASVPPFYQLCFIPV

Assay [8] deals with Cytochrome P450 2C9 (Homo sapiens) (UniProt P11712). Nature of the assay: Cytochrome P450 Family 2 Subfamily C Member 9 (CYP2C9) small molecule antagonists: luciferase reporter qHTS assay (AID 1671198). Also: nearly all actives have a fitted effect of over 50% in size. Also: potency is read from the fitted curve at half-maximal effect. The essentials:
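P450-Glo proluciferin substrate with CYP2C9 enzyme; 10 min RT preincubation, then NADPH regeneration 1 h at 37C; luciferin detection reagent 20 min RT, luminescence in relative luminescence units.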

Assay [9] concerns the target Cytochrome P450 1A2 (Homo sapiens) (UniProt P05177). Nature of the assay: Cytochrome P450 Family 1 Subfamily A Member 2 (CYP1A2) small molecule antagonists: luciferase reporter qHTS assay (AID 1671199). Also: nearly all actives have a fitted effect of over 50% in size. Also: potency is read from the fitted curve at half-maximal effect. The essentials:
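Human CYP1A2 activity measured with a P450-Glo proluciferin substrate; compounds in DMSO preincubated 10 min at room temperature with enzyme-substrate mix, then NADPH regeneration system added for 1 h. Luciferin detection reagent, 20 min, luminescence read.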

Assay [10] has as its target Voltage-gated inwardly rectifying potassium channel KCNH2 (Homo sapiens) (UniProt Q12809). Nature of the assay: Human Ether-a-go-go-Related Gene (hERG) channel small molecule antagonists: fluorescence cell-based qHTS assay (AID 1671200). Also: nearly all actives have a fitted effect of over 50% in size. Also: potency is read from the fitted curve at half-maximal effect. An outline of the steps:
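Cell line hERG-U2OS; dye FluxOR II, 1 h RT dark; Tl+ stimulus; ex 480/em 540 nm, read each second for 2 min.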

For assay [11], the target named is Nuclear receptor subfamily 1 group I member 2 (Rattus norvegicus) (UniProt Q9R1A7). Kind of assay: Rat pregnane X receptor (rPXR) activation by small molecules, qHTS assay (AID 1346983). Also: potency is read from the fitted curve at half-maximal effect; nearly all actives have a fitted effect of over 20% in size. Conditions: rPXR luciferase reporter cells, One-Glo luminescence, 24 h; max activation: stronger effect = higher value. The essentials: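 Cell-based rPXR activation assay: rPXR cells, 2,000 per well, rested 5hr at 37 C, then exposed to compounds in DMSO for 24 hr at 37 C. Luciferase activity read by One-Glo luminescence after 30 min at room temperature.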
Sequence of Nuclear receptor subfamily 1 group I member 2 (Rattus norvegicus) (Q9R1A7 whole entry, looked up): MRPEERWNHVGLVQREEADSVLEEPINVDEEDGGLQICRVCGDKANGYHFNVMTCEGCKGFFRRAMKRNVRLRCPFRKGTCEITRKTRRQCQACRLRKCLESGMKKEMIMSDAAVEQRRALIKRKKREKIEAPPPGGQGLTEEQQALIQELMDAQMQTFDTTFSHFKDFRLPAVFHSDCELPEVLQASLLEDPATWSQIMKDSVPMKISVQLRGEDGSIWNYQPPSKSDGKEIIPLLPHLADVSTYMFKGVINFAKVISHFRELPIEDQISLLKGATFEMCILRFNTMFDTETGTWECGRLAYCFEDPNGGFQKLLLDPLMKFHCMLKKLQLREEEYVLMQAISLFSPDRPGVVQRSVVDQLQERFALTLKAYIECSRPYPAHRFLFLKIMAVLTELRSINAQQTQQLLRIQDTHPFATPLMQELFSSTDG

Assay [12] deals with Cytochrome P450 3A4 (Homo sapiens) (UniProt P08684). Nature of the assay: Cytochrome P450 Family 3 Subfamily A Member 4 (CYP3A4) small molecule antagonists: luciferase reporter qHTS assay (AID 1671201). Also: nearly all actives have a fitted effect of over 50% in size. Also: potency is read from the fitted curve at half-maximal effect. The essentials: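 Room-temperature assay throughout: 10 min compound–enzyme/substrate preincubation, 1 h reaction after NADPH regeneration solution, 20 min detection. Luciferin formed from proluciferin substrate is quantified by luminescence.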
Sequence of Cytochrome P450 3A4 (Homo sapiens) (P08684 whole entry, looked up): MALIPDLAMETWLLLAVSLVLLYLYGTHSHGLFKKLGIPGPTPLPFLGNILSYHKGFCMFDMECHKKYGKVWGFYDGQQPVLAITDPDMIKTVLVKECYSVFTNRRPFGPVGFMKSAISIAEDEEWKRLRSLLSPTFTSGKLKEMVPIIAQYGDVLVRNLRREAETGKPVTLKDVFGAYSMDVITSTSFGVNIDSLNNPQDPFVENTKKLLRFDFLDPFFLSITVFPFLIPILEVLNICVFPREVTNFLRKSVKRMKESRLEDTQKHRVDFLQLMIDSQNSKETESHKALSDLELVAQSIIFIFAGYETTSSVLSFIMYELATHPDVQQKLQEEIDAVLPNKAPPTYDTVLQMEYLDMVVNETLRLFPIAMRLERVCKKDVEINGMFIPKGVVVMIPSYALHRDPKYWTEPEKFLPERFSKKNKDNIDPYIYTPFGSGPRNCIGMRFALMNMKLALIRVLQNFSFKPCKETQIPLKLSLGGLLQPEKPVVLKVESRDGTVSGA

The target of assay [13] is Nuclear receptor subfamily 1 group I member 2 (Homo sapiens) (UniProt O75469). Kind of assay: Human pregnane X receptor (PXR) activation by small molecules, qHTS assay (AID 1346985). Also: nearly all actives have a fitted effect of over 40% in size. Also: potency is read from the fitted curve at half-maximal effect. An outline of the steps: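 DPX-2 cells (HepG2 co-transfected with a PXR response element and a CYP3A4-promoter luciferase construct) were seeded at 2,000 per well, rested 5 hr at 37C, then exposed to DMSO-dissolved compounds for 24 hr. Activation was read as luciferase luminescence.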

Assay [14] in a line: Caspase-3/7 induction in CHO-K1 cells by small molecules, qHTS cell viability counter screen (AID 1346979). Also: nearly all actives have a fitted effect of over 35% in size. An outline of the steps:
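Multiplexed with Caspase-Glo 3/7 in CHO-K1 cells, this counter screen added CellTiter-Fluor after 16hr of compound exposure and recorded fluorescence 1hr later.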

A number with no mark means an inactive call. Inconclusive results are not listed. Calls of active or inactive are those of the source. Calls follow the shape of the dose curve; as a rule, active = well fitted curve in the direction sought with a large enough effect in the repeat runs; inconclusive = weak or mixed curves; inactive = no such curve, though single readings can be large; an effect the other way counts as inactive or inconclusive.

Sequence of Cytochrome P450 2C9 (Homo sapiens) (P11712 whole entry, looked up): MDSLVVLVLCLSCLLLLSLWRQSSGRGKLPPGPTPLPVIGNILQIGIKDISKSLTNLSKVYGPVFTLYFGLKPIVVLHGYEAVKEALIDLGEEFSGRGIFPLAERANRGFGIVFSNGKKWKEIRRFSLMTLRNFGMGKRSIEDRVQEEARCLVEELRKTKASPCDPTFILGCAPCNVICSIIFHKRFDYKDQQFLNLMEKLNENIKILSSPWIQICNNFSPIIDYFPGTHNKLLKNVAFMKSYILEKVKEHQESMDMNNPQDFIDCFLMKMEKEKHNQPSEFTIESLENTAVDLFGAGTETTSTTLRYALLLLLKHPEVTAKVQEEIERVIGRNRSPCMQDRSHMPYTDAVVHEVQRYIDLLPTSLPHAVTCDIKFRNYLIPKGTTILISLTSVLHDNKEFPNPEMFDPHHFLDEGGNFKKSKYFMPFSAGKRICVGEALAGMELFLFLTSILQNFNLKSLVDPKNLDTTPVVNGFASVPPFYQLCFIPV
Sequence of Voltage-gated inwardly rectifying potassium channel KCNH2 (Homo sapiens) (Q12809 whole entry, looked up): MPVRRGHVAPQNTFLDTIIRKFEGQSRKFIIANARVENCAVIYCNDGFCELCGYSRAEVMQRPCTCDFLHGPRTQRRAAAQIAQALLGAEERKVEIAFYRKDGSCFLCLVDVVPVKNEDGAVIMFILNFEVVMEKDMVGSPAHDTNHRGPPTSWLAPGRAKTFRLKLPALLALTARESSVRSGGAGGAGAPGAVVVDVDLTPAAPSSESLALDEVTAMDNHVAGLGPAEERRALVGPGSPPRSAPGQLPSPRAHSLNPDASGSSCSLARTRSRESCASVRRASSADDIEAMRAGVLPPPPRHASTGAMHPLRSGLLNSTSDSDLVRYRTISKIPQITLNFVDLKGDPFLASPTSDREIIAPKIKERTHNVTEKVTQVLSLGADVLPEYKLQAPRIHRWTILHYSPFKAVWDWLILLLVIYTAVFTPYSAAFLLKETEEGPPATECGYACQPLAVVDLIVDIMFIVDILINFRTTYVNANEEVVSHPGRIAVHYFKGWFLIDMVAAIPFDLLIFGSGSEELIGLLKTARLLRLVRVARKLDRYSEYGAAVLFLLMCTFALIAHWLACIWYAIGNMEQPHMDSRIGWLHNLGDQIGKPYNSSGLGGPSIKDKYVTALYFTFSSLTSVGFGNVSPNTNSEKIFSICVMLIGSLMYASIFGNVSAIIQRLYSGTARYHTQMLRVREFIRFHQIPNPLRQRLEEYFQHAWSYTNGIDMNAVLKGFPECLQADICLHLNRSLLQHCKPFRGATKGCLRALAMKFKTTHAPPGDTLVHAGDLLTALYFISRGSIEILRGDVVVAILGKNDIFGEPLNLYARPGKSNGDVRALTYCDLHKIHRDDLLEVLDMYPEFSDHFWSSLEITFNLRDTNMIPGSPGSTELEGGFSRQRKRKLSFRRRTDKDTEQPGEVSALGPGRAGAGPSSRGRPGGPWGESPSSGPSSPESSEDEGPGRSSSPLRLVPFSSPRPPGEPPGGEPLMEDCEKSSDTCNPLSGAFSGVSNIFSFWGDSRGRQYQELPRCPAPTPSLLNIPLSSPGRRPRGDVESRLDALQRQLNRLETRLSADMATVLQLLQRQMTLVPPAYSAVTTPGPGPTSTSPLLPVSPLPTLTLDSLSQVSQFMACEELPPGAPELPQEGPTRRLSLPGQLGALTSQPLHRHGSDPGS
Sequence of Cytochrome P450 2D6 (Homo sapiens) (P10635 whole entry, looked up): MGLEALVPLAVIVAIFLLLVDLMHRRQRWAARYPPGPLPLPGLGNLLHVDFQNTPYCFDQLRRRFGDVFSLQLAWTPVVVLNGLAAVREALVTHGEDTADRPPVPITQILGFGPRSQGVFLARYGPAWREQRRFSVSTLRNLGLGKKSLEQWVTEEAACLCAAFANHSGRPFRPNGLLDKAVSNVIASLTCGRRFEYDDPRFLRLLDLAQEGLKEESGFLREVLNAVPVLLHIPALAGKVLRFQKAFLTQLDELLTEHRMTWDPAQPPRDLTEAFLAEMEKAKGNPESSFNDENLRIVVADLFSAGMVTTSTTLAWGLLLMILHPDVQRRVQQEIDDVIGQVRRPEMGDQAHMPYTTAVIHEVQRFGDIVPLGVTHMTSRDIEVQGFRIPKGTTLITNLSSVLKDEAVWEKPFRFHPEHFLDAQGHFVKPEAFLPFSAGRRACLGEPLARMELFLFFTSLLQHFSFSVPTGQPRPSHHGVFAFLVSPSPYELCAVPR
Sequence of Cytochrome P450 1A2 (Homo sapiens) (P05177 whole entry, looked up): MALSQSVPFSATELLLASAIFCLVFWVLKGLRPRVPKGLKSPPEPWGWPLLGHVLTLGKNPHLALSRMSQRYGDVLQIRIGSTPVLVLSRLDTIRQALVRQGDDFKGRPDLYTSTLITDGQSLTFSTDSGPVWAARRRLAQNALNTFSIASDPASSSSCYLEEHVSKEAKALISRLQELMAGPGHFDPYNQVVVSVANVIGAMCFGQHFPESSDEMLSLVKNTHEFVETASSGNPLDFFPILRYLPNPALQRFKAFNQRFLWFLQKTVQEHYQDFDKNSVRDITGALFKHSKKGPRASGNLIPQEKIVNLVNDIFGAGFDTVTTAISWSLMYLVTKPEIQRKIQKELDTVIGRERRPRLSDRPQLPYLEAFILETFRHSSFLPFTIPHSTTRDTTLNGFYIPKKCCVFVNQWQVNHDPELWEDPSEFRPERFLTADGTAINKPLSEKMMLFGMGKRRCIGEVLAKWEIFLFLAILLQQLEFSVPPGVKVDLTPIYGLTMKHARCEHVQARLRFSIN

As for `CCN1CC(CCN2CCOCC2)C(c2ccccc2)(c2ccccc2)C1=O` (configuration not stated), the Potency entry in assay [1], in [3], in [4], in [5], in assay [7] and in [8] was “inactive” each time. Besides, the Potency entry in [9] and in assay [10] was “inactive” in each case. Also, in assay [2], the result was inactive. In addition, the Potency in assay [6] is 1.23 µM (active).
With `COc1ccc2nc(NC(=O)Nc3ccccc3)sc2c1`, the Potency entry in [1], in assay [6], in [10] and in assay [12] was “inactive” throughout. Besides, the call in [2] was inactive. In addition, the Potency in assay [4] is 1.88 µM (active); in [11], 0.199 µM (active); in assay [7], 21.9 µM (active); in assay [8], 15.5 µM (active); in assay [9], 12.3 µM (active).
For the molecule `O=C(CC(=O)C(F)(F)F)c1ccccc1`, the Potency entry in assay [1], in assay [3], in [10] and in assay [12] was “inactive” in each case. Also, the molecule was called inactive in assay [2]. In addition, the figures for the Potency in [4], in [7] and in [8] were 55.3 µM (active), 36.1 µM (active) and 32.2 µM (active), respectively.
Regarding `CN1CCN(C2=Nc3ccccc3Oc3ccc(Cl)cc32)CC1`, the Potency result in assay [1], in assay [13] and in assay [9] was “inactive” throughout. The outcome in assay [2] was inactive. Also, the Potency in [4] is 23.7 µM (active); in assay [5] it was 1.26 µM (active); in assay [6], 4.9 µM (active); in assay [7], 8.71 µM (active); in assay [10], 16.9 µM (active).
Take `CCCCNC(=S)NCCCC`: the Potency entry in assay [1], in [3] and in assay [10] was “inactive” in each case. Further, the Potency in assay [7] is 79.6 µM (active); in assay [8], 71 µM (active); in assay [9], 44.8 µM (active); in assay [12], 31.7 µM (active).
Turning to `OCC(CBr)(CBr)CBr`, the Potency entry in [14], in [6], in [7], in assay [9], in [10] and in assay [12] was “inactive” in each case. Moreover, the result in assay [2] was inactive.
`Cc1nc(-c2ccccn2)ncc1C(=O)Nn1cc(C)c2cc(F)ccc21`: the Potency result in assay [1], in assay [3] and in [10] was “inactive” throughout. Further, the Potency in assay [4] is 4.86 µM (active); in assay [6], 44.8 µM (active); in assay [7], 56.4 µM (active); in assay [8] it was 1.59 µM (active); in assay [9] it was 31.7 µM (active); in [12], 7.96 µM (active).
In the case of `CCCCCCOc1ccc(N)cc1`, the Potency result in assay [1], in [3] and in assay [10] was “inactive” each time. Moreover, the Potency in [4] was 48.6 µM (active); in assay [6] it was 35.6 µM (active); in [7], 2 µM (active); in assay [8] it was 22.4 µM (active); in [9], 3.99 µM (active); in assay [12], 35.6 µM (active).
Regarding `O=C(Cl)c1cccc([N+](=O)[O-])c1`, the Potency entry in [1], in assay [4], in assay [6], in assay [8], in assay [10] and in assay [12] was “inactive” each time. Also, in [2], the result was inactive. Also, the Potency in [9] was 34.6 µM (active).
`CCc1cc2cc(OC)c(OC)cc2c(Cc2ccccc2)n1`: the Potency result in assay [1] was “inactive”. Moreover, the Potency was 13.3 µM (active) in [4], 17.4 µM (active) in assay [7], 15.5 µM (active) in assay [8] and 6.45 µM (active) in assay [9].
As for `CCCS(=O)c1ccc2nc(NC(=O)OC)[nH]c2c1` (configuration not stated), the Potency result in assay [1], in assay [8], in assay [10] and in [12] was “inactive” each time. Further, the molecule was classed as inactive in assay [2].
In the case of `CN(CCCN1c2ccccc2CCc2ccccc21)CC(=O)c1ccc(Cl)cc1`, the Potency entry in [1], in assay [3] and in [10] was “inactive” each time. Besides, in assay [2], the result was inactive. Moreover, the Potency is 18.8 µM (active) in assay [4]; 25.1 µM (active) in assay [5]; 22.4 µM (active) in assay [13]; 3.47 µM (active) in assay [7]; 15.5 µM (active) in assay [8]; 11 µM (active) in [9].

(Values after PubChem BioAssay (Tox21).)
